# From PubChem BioAssay AID434959 (Broad Institute, 2010)
# Out of some 30,000 compounds screened, about 110 (0.37%) were called active.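 How the source made its calls: active means delta delta Cp rounded down to an integer at or above 3, about 3 SD of DMSO wells; inactive means the rest.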 Only a selection was taken, and actives are over-represented in it overall.
# Experiment: inhibitors of YB-1 gene expression, primary screen, cell-based, fluorescence (AID 434959);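 further: higher means less YB-1 transcript or more CDIP transcript relative to DMSO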
# Settings: U2OS, qRT-PCR YB-1 vs CDIP delta delta Cp, 16 h; hits give high values; zero = DMSO, each unit about twofold
row,SMILES,delta Cp (YB-1 minus CDIP)
1,Cc1noc(C)c1S(=O)(=O)Nc1ccc2c(c1)CC(=O)N([C@H](C)CO)C[C@@H](C)[C@@H](CN(C)Cc1ccncc1)O2,-0.237 (inactive)
2,C[C@H]1CN([C@@H](C)CO)C(=O)c2cc(NC(=O)C3CCCCC3)ccc2O[C@H]1CN(C)S(=O)(=O)c1cn(C)cn1,-0.0642 (inactive)
3,Cc1noc(C)c1S(=O)(=O)Nc1ccc2c(c1)C(=O)N([C@@H](C)CO)C[C@H](C)[C@H](CN(C)C(=O)Nc1ccc(C(F)(F)F)cc1)O2,-0.372 (inactive)
4,C=CC(C)(O)CCC1(C)C2=C(C(OC(C)=O)C(OC(C)=O)C1C)C(C)(C)CCC2 (stereo not drawn),-0.399 (inactive)
5,COc1ccc(NC(=O)Nc2ccc3c(c2)CC(=O)N([C@@H](C)CO)C[C@@H](C)[C@@H](CN(C)Cc2ccc(Cl)c(Cl)c2)O3)cc1,0.191 (inactive)
6,N#C/C(=C\c1ccc(O)c(O)c1)C(N)=O,-0.313 (inactive)
7,C[C@H](CO)N1C[C@H](C)[C@H](CN(C)S(=O)(=O)c2ccccc2C#N)OCc2cn(nn2)CCCC1=O,-0.329 (inactive)
8,COc1cc(O[C@@H]2O[C@H](CO[C@H]3OC[C@](O)(COC(=O)c4ccc(O)c(OC)c4)[C@H]3O)[C@@H](O)[C@H](O)[C@H]2O)ccc1O,0.323 (inactive)
9,O=C(NO)c1ccc(C(=O)N/N=C/c2ccc(Br)cc2)cc1,-0.432 (inactive)
10,CCc1c(C)n([O-])c2c([n+]1=O)CCCCC2,6.44 (active)
11,C[C@H](CO)N1C[C@H](C)[C@@H](CN(C)Cc2ccc(Oc3ccccc3)cc2)OCc2cn(nn2)CCCC1=O,-0.14 (inactive)
12,C[C@@H]1CN([C@@H](C)CO)C(=O)CCCn2cc(nn2)CO[C@@H]1CN(C)C(=O)C1CCCCC1,-0.464 (inactive)
13,Cc1noc(C)c1NC(=O)Nc1ccc2c(c1)C(=O)N([C@H](C)CO)C[C@H](C)[C@H](CN(C)Cc1ccc(-c3ccccc3)cc1)O2,0.364 (inactive)
14,CC1(C)CC[C@]2(C(=O)O[C@@H]3O[C@H](CO)[C@@H](O)[C@H](O)[C@H]3O)CC[C@]3(C)C(=CCC4[C@@]5(C)CC[C@H](O[C@@H]6O[C@H](C(=O)O)[C@@H](O[C@@H]7OC[C@H](O)[C@H](O)[C@H]7O)[C@H](O)[C@H]6O)C(C)(C)C5CC[C@]43C)C2C1 (stereo partly drawn),0.0826 (inactive)
15,C[C@@H]1CN([C@H](C)CO)C(=O)CCCn2cc(nn2)CO[C@@H]1CN(C)Cc1ccccc1C(=O)O,-0.246 (inactive)
16,COc1cc(OC)c(/C=N/NC(=O)CCCCCCC(=O)Nc2ccccc2O)c(OC)c1,-0.14 (inactive)
17,COc1ccc(S(=O)(=O)Nc2cccc3c2O[C@@H](CN(C)C(=O)Nc2ccccc2)[C@@H](C)CN([C@@H](C)CO)C3=O)cc1,-0.0223 (inactive)
18,C[C@@H]1CN([C@@H](C)CO)C(=O)Cc2cc(NC(=O)Nc3cccc4ccccc34)ccc2O[C@@H]1CN(C)CC1CCCCC1,0.088 (inactive)
19,C=CCN1C(=O)[C@]2(O[C@H](CCn3cc(CCO)nn3)[C@@H]([Si](C)(C)c3ccc(OC)cc3)[C@@H]2C)c2cc(N3CCOC3=O)ccc21,-0.00312 (inactive)
20,C/C=C(/C)C(=O)O[C@H]1CC(C)(C)C[C@H]2C3=CCC4[C@@]5(C)CC[C@H](O[C@@H]6O[C@H](C(=O)O)[C@@H](O[C@@H]7O[C@H](CO)[C@H](O)[C@H](O)[C@H]7O[C@@H]7O[C@H](CO)[C@@H](O)[C@H](O)[C@H]7O)[C@H](O)[C@H]6O[C@@H]6O[C@@H](C)[C@H](O)[C@@H](O)[C@H]6O)C(C)(C)C5CC[C@@]4(C)[C@]3(C)[C@@H](O)[C@@H](O)[C@@]12CO (stereo partly drawn),10.3 (active)
21,C[C@H]1CN([C@@H](C)CO)C(=O)c2cc(NC(=O)CCC(F)(F)F)ccc2O[C@H]1CN(C)Cc1ccc(C(=O)O)cc1,-0.0494 (inactive)
22,O=C(CCCCCCC(=O)Nc1ccccc1O)N/N=C/c1ccc(C(F)(F)F)cc1,-0.34 (inactive)
23,Cc1cc(C(=O)Nc2cccc3c2O[C@@H](CN(C)C(=O)Nc2ccc4c(c2)OCO4)[C@H](C)CN([C@@H](C)CO)C3=O)n(C)n1,-0.0832 (inactive)
24,C[C@H]1CN([C@@H](C)CO)C(=O)Cc2cc(NS(=O)(=O)c3cccs3)ccc2O[C@H]1CN(C)Cc1ccncc1,0.635 (inactive)
25,C[C@H]1CN([C@@H](C)CO)C(=O)c2cccc(NC(=O)Nc3ccccc3)c2O[C@H]1CN(C)C(=O)Nc1cccc2ccccc12,0.0743 (inactive)
26,O=C(/C=C/c1ccccc1)c1ccc(O[C@@H]2O[C@H](CO)[C@@H](O)[C@H](O)[C@H]2O)cc1O,0.0338 (inactive)
27,COc1ccc(NC(=O)O[C@H](c2ccc(OCCO)cc2)[C@@H](CCO)OC)cc1,-1.3 (inactive)

row,SMILES,delta Cp (YB-1 minus CDIP)
1,CC1(C)CC(=O)c2ccc(O)cc2O1,1.96 (inactive)
2,C[C@@H]1CN([C@@H](C)CO)C(=O)Cc2cc(NC(=O)Cc3ccccc3)ccc2O[C@@H]1CN(C)Cc1ccc(Oc2ccccc2)cc1,-0.162 (inactive)
3,CCC/C=C/C(=O)OC1C(O)C23C(O)OC4(CCC5C6(C)CCC(OC7OC(C(=O)O)C(O)C(OC8OC(CO)C(O)C(O)C8OC8OC(C)C(O)C(O)C8OC8OCC(O)C(O)C8O)C7OC7OC(CO)C(O)C(O)C7O)C(C)(C)C6CCC5(C)C4(C)CC2OC(C)=O)C3CC1(C)C (stereo not drawn),3.51 (active)
4,C[C@H]1CN([C@@H](C)CO)C(=O)Cc2cc(NC(=O)CCCN(C)C)ccc2O[C@@H]1CN(C)Cc1ccc(-c2ccccc2)cc1,-1.08 (inactive)
5,CC1=COC(O[C@@H]2O[C@H](CO)[C@@H](O)[C@H](O)[C@H]2O)C2C1CC(O)C2CO (stereo partly drawn),-0.367 (inactive)
6,C[C@@H]1CN([C@H](C)CO)C(=O)Cc2cc(NC(=O)Cn3cnnn3)ccc2O[C@@H]1CN(C)S(=O)(=O)c1ccc(F)cc1,0.145 (inactive)
7,CC1OC(OC2C(OC3C(O[C@H]4CC[C@@]5(C)C(CC[C@]6(C)C5CC=C5[C@@H]7CC(C)(C)C[C@@H](O)[C@]7(C)CC[C@]56C)C4(C)C)OC(C(=O)O)C(O)C3O)OC(CO)C(O)C2O)C(O)C(O)C1O (stereo partly drawn),0.299 (inactive)
8,COC(=O)[C@]1(Cc2ccccc2CN=[N+]=[N-])N=C(c2ccc(OCCCO)cc2)O[C@@H]1c1ccccc1CN=[N+]=[N-],0.139 (inactive)
9,Cc1ccc(S(=O)(=O)Nc2cccc3c2O[C@@H](CN(C)S(=O)(=O)c2cccs2)[C@@H](C)CN([C@@H](C)CO)C3=O)cc1,-0.365 (inactive)
10,Cc1noc(C)c1NC(=O)Nc1ccc2c(c1)C(=O)N([C@@H](C)CO)C[C@@H](C)[C@H](CN(C)C(=O)NC(C)C)O2,-0.101 (inactive)
11,C/C(=C\CC[C@H](CO)[C@@H]1CC[C@]2(C)C3=C(CC[C@@]12C)[C@@]1(C)CCC(=O)C(C)(C)C1CC3)C(=O)O (stereo partly drawn),-0.0322 (inactive)
12,C[C@@H]1CN([C@H](C)CO)C(=O)c2cccc(NC(=O)CCCCCC(=O)Nc3ccccc3N)c2O[C@@H]1CN(C)C(=O)Nc1ccccc1,0.438 (inactive)
13,COc1ccc(NC(=O)N(C)C[C@@H]2Oc3c(NC(=O)c4ccc(-c5nccs5)cc4)cccc3C(=O)N([C@H](C)CO)C[C@@H]2C)cc1,-0.282 (inactive)
14,C[C@H]1CN([C@@H](C)CO)C(=O)c2cccc(NS(=O)(=O)c3ccc(Cl)cc3)c2O[C@H]1CN(C)Cc1ccc2c(c1)OCO2,0.321 (inactive)
15,Oc1cc2c(cc1O)CN(C(=S)NCCc1ccc(Cl)cc1)CCC2,0.367 (inactive)
16,C[C@H]1CN([C@@H](C)CO)C(=O)c2cccc(NC(=O)NC3CCCCC3)c2O[C@H]1CN(C)CC1CCCCC1,-0.236 (inactive)
17,C[C@@H]1CCCCO[C@H](CN(C)C(=O)c2ccccc2)[C@@H](C)CN([C@H](C)CO)C(=O)c2cc(NC(=O)Nc3cccc4ccccc34)ccc2O1,-0.0616 (inactive)
18,Cc1noc(C)c1S(=O)(=O)Nc1ccc2c(c1)C(=O)N([C@@H](C)CO)C[C@H](C)[C@H](CN(C)Cc1ccc(C(=O)Nc3ccccc3N)cc1)O2,-0.223 (inactive)
19,C[C@H]1CN([C@@H](C)CO)C(=O)Cc2cc(N(C)C)ccc2O[C@@H]1CN(C)Cc1ccc(-c2ccccc2)cc1,0.0659 (inactive)
20,COC(=O)[C@@]1(CCS(=O)(=O)c2ccccc2)N=C(c2ccc(OCCCO)cc2)O[C@H]1c1ccccc1N=[N+]=[N-],-0.253 (inactive)
21,CC1(C)C2CC[C@]3(C)C(C(=O)C=C4[C@@H]5C[C@@](C)(C(=O)O)CC[C@]5(C)CC[C@]43C)[C@@]2(C)CC[C@@H]1O (stereo partly drawn),0.127 (inactive)
22,C[C@H](CO)N1C[C@H](C)[C@H](CN(C)S(C)(=O)=O)Oc2ncc(C#CCN(C)C)cc2C1=O,0.217 (inactive)
23,COc1ccc(C#Cc2ccc3c(c2)[C@]2(C(=O)N3)[C@H](c3ccccc3OCCO)N3[C@H](c4ccccc4)[C@H](c4ccccc4)OC(=O)[C@H]3[C@@H]2C(=O)N2CCCCCCC2)cc1,0.00142 (inactive)
24,C[C@@H]1CN([C@H](C)CO)C(=O)c2cc(NS(=O)(=O)c3ccccc3)ccc2O[C@H]1CN(C)S(=O)(=O)c1cccs1,0.37 (inactive)
25,C[C@@H]1CN([C@@H](C)CO)C(=O)c2cc(NC(=O)Cc3ccccc3)ccc2O[C@@H]1CN(C)S(=O)(=O)c1ccccc1,0.109 (inactive)
26,C[C@@H]1CN([C@@H](C)CO)C(=O)CCCn2cc(nn2)CO[C@H]1CN(C)Cc1ccc(C(=O)O)cc1,0.212 (inactive)
